# According to PubChem BioAssay (NCI):
# Compounds without any hit were thinned out: in the full panel of roughly 83,000, 20% have a hit.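 Interpretation: 100, growth as untreated; towards 0, rising growth inhibition; 0, no net growth; 0 to -100, cell death. Compounds scoring below 10 were considered active.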 Unmarked numbers belong to inactive results. Calls of active or inactive are those of the source.
# Experiments:
# Assay in all cases: NCI-60 one-dose screen, 48 h (100 = growth as untreated, 0 = no growth, -100 = all killed)
# Conditions in all cases: 10 µM unless noted
# HCT-15 colon = tested on: HCT-15 colon
# HT29 colon = tested on: HT29 colon
# SNB-75 CNS = tested on: SNB-75 CNS
# SNB-19 CNS = tested on: SNB-19 CNS
# U251 CNS = tested on: U251 CNS
# PC-3 prostate = tested on: PC-3 prostate
# SK-MEL-5 melanoma = tested on: SK-MEL-5 melanoma
# UACC-62 melanoma = tested on: UACC-62 melanoma
# LOX IMVI melanoma = tested on: LOX IMVI melanoma
# SK-MEL-28 melanoma = tested on: SK-MEL-28 melanoma
SMILES,growth (HCT-15 colon),growth (HT29 colon),growth (SNB-75 CNS),growth (SNB-19 CNS),growth (U251 CNS),growth (PC-3 prostate),growth (SK-MEL-5 melanoma),growth (UACC-62 melanoma),growth (LOX IMVI melanoma),growth (SK-MEL-28 melanoma)
CC(=O)C[n+]1cccc2c3ccccc3ccc21,97.5%,93.4%,113%,69.8%,59.9%,85.1%,56.6%,73.3%,99.8%,95.6%
Nc1nnc(-c2cncc(Br)c2)c(-c2c[nH]c3ccc(Br)cc23)n1,37.1%,35.6%,50.5%,59.5%,63%,56%,31.1%,55.2%,43.1%,67.5%
c1ccc(CSc2nnc(-c3ccc4nc(-c5ccccc5)[nH]c4c3)o2)cc1,12.7%,42.5%,-51.4% (active),16.3%,4.61% (active),26.6%,29.4%,5.19% (active),-43.6% (active),-4.76% (active)
Cc1cccc(C)c1Nc1nnc(-c2c[nH]c3ccccc23)o1,97.6%,104%,88%,97.5%,95.6%,76.3%,94.1%,83.2%,83.9%,105%
C=CC[n+]1cccc2c3ccccc3ccc21,94.7%,47.3%,49.8%,26.5%,16.6%,43.7%,-39.8% (active),61%,61.8%,69%
COc1ccc(N=Nc2c(N)nn3c(-c4cc5ccccc5oc4=O)ccnc23)cc1,64.9%,50.7%,33.6%,19.8%,28.5%,70.7%,24%,47.7%,57.2%,45.4%
COc1cccc(-c2ccc(/C=N/NC(=O)c3[nH]c4ccc(Br)cc4c3-c3ccccc3)s2)c1,3.37% (active),-32.2% (active),36.8%,11.7%,-23% (active),23.7%,-60.9% (active),-17.1% (active),4.04% (active),8.82% (active)
Cc1ccc(Nc2nnc(-c3c[nH]c4ccccc34)o2)c(C)c1,8.92% (active),-37.9% (active),27.3%,31.3%,5.02% (active),28.7%,6.62% (active),7.3% (active),1.68% (active),54.5%
CCC1(OC(=O)c2ccccc2SSCCOC(=O)CCCCC2SCC3NC(=O)NC32)C(=O)OCc2c1cc1n(c2=O)Cc2cc3ccccc3nc2-1 (stereo not given),64.7%,67.8%,81.3%,36.7%,36.2%,37.4%,21.1%,17.7%,33.9%,96%
COc1ccc2ccccc2c1/C=C1\SC(=Nc2ccc(O)cc2)NC1=O,4.61% (active),0.351% (active),77.7%,24.5%,5.13% (active),21.5%,-53.6% (active),16.4%,-3.89% (active),52.7%
ClC(Cn1ncc2c(Nc3cccc(Br)c3)nc(SCCN3CCOCC3)nc21)c1ccc(Br)cc1 (stereo not given),-76.9% (active),-43% (active),59.8%,22.5%,-4.38% (active),21.3%,-89.9% (active),-44.3% (active),-89.4% (active),-46.4% (active)
Cc1ccc(N=Nc2c(N)nn3c(-c4cc5cc(Br)ccc5oc4=O)ccnc23)cc1,79.2%,65%,61.3%,-13% (active),13%,88.3%,50.8%,99.5%,51.8%,110%
C/C(=N\Nc1ccc(C(=O)O)cc1)c1cnn(-c2cc(=O)[nH]c3ccc(C)cc23)c1C,97.4%,100%,91.9%,97.5%,102%,88.8%,97.9%,91.5%,94.9%,107%
COc1ccc(/C=C/c2nc3ccccc3c(=O)n2CC(=O)Nc2ccccc2)cc1,79.9%,83.3%,-35% (active),29.1%,16.3%,84.7%,71.6%,78.6%,26.9%,79.1%
COc1ccc2c(c1)c(-c1cc(N)n3nc(-c4c[nH]c5ccccc45)cc3n1)cn2C,-69.8% (active),-71.7% (active),-24.8% (active),-57.1% (active),-87.8% (active),1.08% (active),-94.8% (active),-92% (active),-86.1% (active),-94.6% (active)
O=C1Nc2cc(-c3ccc(NS(=O)(=O)c4ccc(C(F)(F)F)cc4)cc3)ccc2/C1=C/c1ccc[nH]1,15.8%,12.2%,18.6%,69.9%,41.1%,31.2%,42.7%,30.5%,46.1%,47.4%
COc1cccc(NC(=O)c2ccc(NC(=O)CCl)s2)c1,-29.7% (active),-7.55% (active),74.6%,73.8%,-39.9% (active),-12.4% (active),32.1%,-19.4% (active),-94.9% (active),51%
Cc1ccc(-c2cc(C(=O)N=Nc3c(O)[nH]c4ccc(F)cc34)c3ccccc3n2)cc1,7.85% (active),36.3%,56.7%,41.9%,-30.9% (active),77.6%,59.2%,59.9%,1.93% (active),14.5%
O=C(c1ccc(O)cc1)C1[C@H](c2ccc(Cl)cc2)[C@@H](c2ccccc2)NC12C(=O)Nc1ccccc12 (stereo not given in full),-70.8% (active),-66.3% (active),43.5%,13.2%,-0.272% (active),1.61% (active),-92.9% (active),-22.4% (active),-100% (active),17.9%
O=C(Nc1ccc(S(=O)(=O)N2CCCCC2)cc1)C(Cl)Cl,103%,109%,103%,93.7%,98%,107%,105%,106%,100%,130%
COc1cc2cc(C(=O)N3C[C@@H](CCl)c4c3cc(OC(=O)N(CCC(=O)N3CCN(C)CC3)[C@H]3CCSSC3)c3ccccc43)[nH]c2c(OC)c1OC,-52.1% (active),-49.4% (active),-68.7% (active),-7.02% (active),-68% (active),-4.51% (active),-86.3% (active),-91.8% (active),-99.5% (active),-94.1% (active)
C=CCSc1nnc(-c2ccc(-c3nc4ccccc4[nH]3)cc2)o1,51.3%,69.5%,74%,79.7%,84%,57.5%,50.6%,73.9%,73.9%,85.6%
COc1ccccc1NC(=O)N/N=C/c1c[nH]c2ccccc12,13.8%,4.72% (active),20.8%,40.6%,20%,35.2%,4.48% (active),20.3%,-51.2% (active),44.2%
COc1ccc(N=Nc2c(N)nn3c(-c4ccc5c(c4)C=S=C5)ccnc23)cc1,18.2%,47.6%,35.6%,59.7%,34.5%,25%,16.9%,38%,13%,63.1%
O=C(c1cc2cc(OCCCN3CCC3)ccc2[nH]1)N1C[C@@H](CCl)c2c1cc(OCc1ccccc1)c1ccccc21,-21.1% (active),-25.2% (active),-79.5% (active),-12.1% (active),-80.7% (active),-21.4% (active),-23.2% (active),-82.6% (active),-94.2% (active),-45.8% (active)
COc1ccc2nc(NC(=O)c3ccc(N(C)C)cc3)sc2c1,59.4%,100%,101%,84.4%,93.5%,71.3%,55.7%,69.9%,87%,95%
